6 compounds from PubChem BioAssay (NCATS) can be followed below.

For one experiment, the system named is MKL-2. Description: qHTS assay to identify novel small-molecules to repurpose for Merkel cell carcinoma treatment (AID 1296009). Note: nearly all actives have a fitted effect of over 60% in size. As to conditions: MCC and control cell lines, CellTiter-Glo viability, 72 h; series mostly up to 46 µM. The procedure, abridged:
(§1)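 After compound transfer in DMSO, plates were kept 72 hr at 37 degree celsius. Luminescent ATP signal from CellTiter-Glo served as viability measure, normalized against DMSO and no-cell controls.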
A general note: qHTS replaces the single test concentration by a dilution series.

Another experiment relates to WaGa. Described as above. The following applies: MCC and control cell lines, CellTiter-Glo viability, 72 h; series mostly up to 46 µM. The procedure, abridged:
as §1
(In ATP-based viability assays light output follows the ATP content of the culture.)

For a further experiment, the system named is C33A. Description: Primary qHTS to identify gynecologic anti-cancer compounds using libraries of approved drugs and bioactive compounds (AID 1345084). Note: nearly all actives have a fitted effect of over 55% in size. Note: potency is the fitted concentration of half-maximal effect. As to conditions: Gynecologic cancer cell panel viability, ATPlite luminescence, 48 h; series mostly up to 57.5 µM. An outline of the steps: (§2)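 Cells, 1,000 per well, were allowed to settle for 16 h at 37 C before compound addition. Five concentrations were tested for 48 h, and viability was read by ATPlite luminescence after 15 min at room temperature.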

The subject of a further experiment is CASKI. The experiment is described as above. As to conditions: Gynecologic cancer cell panel viability, ATPlite luminescence, 48 h; series mostly up to 57.5 µM. An outline of the steps:
as §2

In a further experiment the test system is Es-2. The description is as above. The following applies: Gynecologic cancer cell panel viability, ATPlite luminescence, 48 h; series mostly up to 57.5 µM. The procedure, abridged: as §2
The test system of the next experiment is HeLa. The experiment is described as above. The following applies: Gynecologic cancer cell panel viability, ATPlite luminescence, 48 h; series mostly up to 57.5 µM. An outline of the steps:
as §2

In a further experiment the test system is Hek293T. The description is as above. As to conditions: Gynecologic cancer cell panel viability, ATPlite luminescence, 48 h, control line for the selectivity index; series mostly up to 57.5 µM. An outline of the steps: as §2
Another experiment relates to JEG-3. The experiment is described as above. The following applies: Gynecologic cancer cell panel viability, ATPlite luminescence, 48 h; series mostly up to 57.5 µM. An outline of the steps: as §2
In the next experiment the test system is OV90. The experiment is described as above. As to conditions: Gynecologic cancer cell panel viability, ATPlite luminescence, 48 h; series mostly up to 57.5 µM. An outline of the steps:
as §2

In a further experiment the test system is PA-1. The experiment is described as above. As to conditions: Gynecologic cancer cell panel viability, ATPlite luminescence, 48 h; series mostly up to 57.5 µM. An outline of the steps: as §2
For a further experiment, the system named is SKOV3. Described as above. The following applies: Gynecologic cancer cell panel viability, ATPlite luminescence, 48 h; series mostly up to 57.5 µM. The procedure, abridged:
as §2

Another experiment has as its system Tov-21-G. The description is as above. The following applies: Gynecologic cancer cell panel viability, ATPlite luminescence, 48 h; series mostly up to 57.5 µM. The procedure, abridged:
as §2

In the next experiment the test system is Tov112D. The experiment is described as above. The following applies: Gynecologic cancer cell panel viability, ATPlite luminescence, 48 h; series mostly up to 57.5 µM. An outline of the steps: as §2
The next experiment deals with UISO. Description: qHTS assay to identify novel small-molecules to repurpose for Merkel cell carcinoma treatment (AID 1296009). Note: nearly all actives have a fitted effect of over 60% in size. As to conditions: MCC and control cell lines, CellTiter-Glo viability, 72 h; series mostly up to 46 µM. The procedure, abridged:
as §1

Experiment [1] in a line: qHTS assay to identify inhibitors of the type 1 interferon - major histocompatibility complex class I in skeletal muscle: Counter screen cell viability and HiBit confirmation (AID 1347412). For all read-outs here: nearly all actives have a fitted effect of over 60% in size. Note: potency is the fitted concentration of half-maximal effect. The following applies: iHSKM muscle cells + IFN-b, HiBiT or CellTiter-Glo, 24 h; for activity change, negative = inhibition: at 45.9 µM (top of the series). The procedure, abridged:
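After 24 h with human IFN-beta (4 ng/ml) and compound titrations (top 46 uM final, 1:3, 12 points), HLA-B HiBit myoblasts were lysed for either Nano-Glo HiBiT luminescence or CellTiter Glo viability on paired plates.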

Another experiment has as its system NIH3T3. Description: qHTS assay to identify novel small-molecules to repurpose for Merkel cell carcinoma treatment (AID 1296009). Note: nearly all actives have a fitted effect of over 60% in size. As to conditions: MCC and control cell lines, CellTiter-Glo viability, 72 h; at 44.8 µM (top of the series) unless noted. The procedure, abridged:
as §1

Records with an inconclusive call do not appear. A number with no mark means an inactive call. The source made the active and inactive calls. Calls come from the whole dose curve; as a rule, active = well fitted curve in the direction sought with a large enough effect; inconclusive = small, poorly fitted or top-dose-only effect, or another doubt; inactive = no such curve, though single readings can be large; an effect the other way counts as inactive or inconclusive.
% is set by controls: 0 for no effect and ±100 for the full control effect.

Regarding `Cc1ccc(F)c(NC(=O)Nc2ccc(-c3cccc4[nH]nc(N)c34)cc2)c1`, the Potency entry in the experiment with MKL-2 and in the experiment with WaGa was “inactive” throughout.

As for `CO[C@H]1C=CO[C@@]2(C)Oc3c(C)c(O)c4c(O)c(c5c(c4c3C2=O)NC2(CCN(CC(C)C)CC2)N=5)=NC(=O)C(C)=CC=C[C@H](C)[C@H](O)[C@@H](C)[C@@H](O)[C@@H](C)[C@H](OC(C)=O)[C@H]1C`, the Potency entry with C33A, with CASKI, with Es-2, with HeLa, in the experiment on Hek293T and with JEG-3 was “inactive” each time. The Potency result in the experiment with OV90, in the experiment with PA-1, in the experiment on SKOV3, with Tov-21-G and in the experiment on Tov112D was “inactive” each time.

Take `COc1cc(N2CCC(N3CCN(C)CC3)CC2)ccc1Nc1ncc(Cl)c(Nc2ccccc2S(=O)(=O)C(C)C)n1`: the Potency entry in the experiment with MKL-2, with UISO and in the experiment on JEG-3 was “inactive” in each case. In addition, the Potency was 7940 nM (active) with CASKI; 3160 nM (active) with HeLa; 10000 nM (active) in the experiment on PA-1; 7080 nM (active) in the experiment on Tov-21-G; 17600 nM (active) in experiment [1] (HiBiT).

Take `COc1ccc(Cc2nccc3cc(OC)c(OC)cc23)cc1OC`: the activity change, negative = inhibition is -26.2% in experiment [1] (HiBiT) and -0.43% in experiment [1] (Viability).

In the case of `CCOc1ccc(Nc2nc(-c3c(C)nc4ccccn34)cs2)cc1`, the Potency with C33A was 355 nM (active); in the experiment with Es-2, 316 nM (active); in the experiment on HeLa, 178 nM (active); in the experiment with OV90 it was 1410 nM (active); in the experiment with Tov-21-G it was 316 nM (active); with Tov112D, 158 nM (active).

As for `CO[C@H]1C[C@@H]2CC[C@@H](C)[C@@](O)(O2)C(=O)C(=O)N2CCCC[C@@H]2C(=O)O[C@H]([C@@H](C)C[C@@H]2CC[C@H](O)[C@H](OC)C2)CC(=O)[C@H](C)C=C(C)[C@@H](O)[C@@H](OC)C(=O)[C@H](C)C[C@H](C)C=CC=CC=C1C`, the outcome with NIH3T3 is “inactive; activator”. The Potency result in the experiment with UISO is “inactive”.
